Test results taken from PubChem BioAssay AID624304 (Sanford-Burnham Center for Chemical Genomics, 2012).
Among all 360,000 compounds or so, about 1,800 (0.5%) were called active. This is one part of a sample in which actives are shown more often than they occur. Unmarked numbers belong to inactive results.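 Rule for the calls: active = interference check ratio from 0.5 to 1.5 plus GFP to RFP signal ratio inhibition reaching or exceeding a fixed threshold (cut at about 30% in these data, passing the limit was not always enough); inactive = the rest.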

experiment: suppressors of acrylamide-induced Pgst-4::GFP reporter in worms, primary screen, SKN-1 inhibitor project, whole organism, uHTS, GFP/RFP fluorescence ratio, strain VP596 (AID 624304); conditions: C. elegans VP596 Pgst-4::GFP/RFP ratio, 24 h, at 21.8 µM, stronger effect = higher value

Q: With `CC1CN/C(=C\C(=O)c2ccc(Br)cc2)C(=O)N1` (stereo unspecified) as the compound, how does the inhibition read?
A: 15.8%

Q: For `O=C(O)c1cccc(S(=O)(=O)N2CC=C(c3ccccc3)CC2)c1`, which inhibition is on record?
A: -4.6%

Q: With `COc1ccc(-c2c(C(C)=O)c(C)nc3sc4c(=O)n(-c5ccc(C)cc5)nnc4c23)cc1` as the compound, how does the inhibition read?
A: 12.1%

Q: For `N#CC1=C(N)Oc2c(sc3ccccc23)C1c1ccco1` (stereo unspecified), which inhibition is on record?
A: 35% (active)

Q: Which inhibition does the source give for `COc1cccc(NC(=S)C(C#N)=C2N(C)c3ccccc3N2C)c1` here?
A: -3.75%

Q: With `CCC(=O)Nc1ccc(S(=O)(=O)Nc2c(NC)c3ccccc3oc2=O)cc1` as the compound, how does the inhibition read?
A: 9.74%

Q: Which inhibition does the source give for `Cc1ccc(Sc2cc(N3CCOCC3)nc(-c3ccccc3)n2)cc1` here?
A: 7.71%

Q: Which inhibition does the source give for `Nc1nonc1-c1noc(-c2ccc(Br)o2)n1` here?
A: 34.9%

Q: Which inhibition does the source give for `O=C(c1ccc(=O)oc1)N1CCC(C(O)(c2ccccc2)c2ccccc2)CC1` here?
A: 22.9%

Q: With `COc1cc(C(=O)Nc2nccs2)cc(OC)c1OC` as the compound, how does the inhibition read?
A: 41.9% (active)

Q: For `CCCCn1ccnc1C(=O)c1cccc(S(=O)(=O)N2c3ccccc3CC2C)c1` (stereo unspecified), which inhibition is on record?
A: 41.7% (active)

Q: For `CN1OC[C@@H]2CN(C(=O)c3ccc(-c4ccccc4)cc3)[C@H](c3ccc(-c4cccc(F)c4)cc3)C[C@@H]21`, which inhibition is on record?
A: -1.35%

Q: Which inhibition does the source give for `N#Cc1ccc(OCC(=O)Nc2nc(-c3ccccn3)cs2)cc1` here?
A: 0.752%

Q: Which inhibition does the source give for `CCc1ccc2oc(-c3ccc(N)cc3)nc2c1` here?
A: 39.8% (active)

Q: With `COc1ccc(N2C(=O)C(CC(=O)Nc3ccc(F)cc3)N(CCc3cccs3)C2=O)cc1` (stereo unspecified) as the compound, how does the inhibition read?
A: -3.33%

Q: With `COc1cccc(CNC(=O)C2CCCN(c3ncnc4c3nc3n4CCCCC3)C2)c1` (stereo unspecified) as the compound, how does the inhibition read?
A: 15.4%

Q: For `CCc1ccc(C(=O)NC(=S)Nc2ccccc2N2CCOCC2)cc1`, which inhibition is on record?
A: 11%

Q: For `Cn1c(SCC(=O)OC2CCCCC2)nnc1-c1ccc(S(=O)(=O)N2CCCC2)cc1`, which inhibition is on record?
A: -4.66%

Q: For `Cc1cc2c(cc1S(=O)(=O)NCc1ccc(Cl)cc1)OCC(=O)N2`, which inhibition is on record?
A: -19.4%

Q: With `Cn1c(SCC(=O)N2CCOCC2)nnc1-c1ccc2ncccc2c1` as the compound, how does the inhibition read?
A: 3.82%

Q: With `O=[N+]([O-])c1cc([N+](=O)[O-])c(Oc2cc(F)cc(F)c2F)cc1NN1CCCCC1` as the compound, how does the inhibition read?
A: 15.8%

Q: For `COc1ccc2c(c1)c1ncn(Cc3ccccn3)c(=O)c1n2C`, which inhibition is on record?
A: -9.72%

Q: Which inhibition does the source give for `CCn1c(=O)n(CC)c2cc(N3CCCC3)c(NC(=O)c3ccccc3Br)cc21` here?
A: -26.6%

Q: With `COCCN(C(=S)Nc1cccc(Cl)c1C)C(C)c1ccco1` (stereo unspecified) as the compound, how does the inhibition read?
A: 2.25%

Q: With `CCn1c(SCC(=O)Nc2nc(C)cs2)nnc1C(C)NC(=O)c1ccccc1` (stereo unspecified) as the compound, how does the inhibition read?
A: -5.72%

Q: With `CCOC(=O)C1CCN(C(=O)C2CCN(S(=O)(=O)CC)CC2)CC1` as the compound, how does the inhibition read?
A: 6.26%

Q: For `Clc1ccc(Nc2ccc3ccccc3n2)cc1`, which inhibition is on record?
A: 47.2% (active)

Q: With `Cc1ccc(-c2nc3ccc(Br)cn3c2Cc2ccccc2C(F)(F)F)cc1` as the compound, how does the inhibition read?
A: 35.2% (active)

Q: With `Cc1cccc(-c2nc3c(c(SCC(=O)N4CCOCC4)n2)CCCC3)c1` as the compound, how does the inhibition read?
A: 37.9% (active)

Q: For `CSc1nnc(CNC(=O)c2ccccc2)n1-c1ccc(F)cc1`, which inhibition is on record?
A: -6.87%

Q: Which inhibition does the source give for `Cc1cc(C(=O)COc2ccccc2[N+](=O)[O-])c(C)n1-c1cccc(S(=O)(=O)N2CCOCC2)c1` here?
A: 7.44%

Q: Which inhibition does the source give for `Cn1c(=NC(=O)c2ccco2)sc2cccc(F)c21` here?
A: 7.91%

Q: With `Cc1nc2ccccn2c1C(=O)NN=C1CCN(C)CC1` as the compound, how does the inhibition read?
A: 8.18%

Q: For `COc1cccc(-c2cc3nc(NCc4ccccc4OC)n(C)c(=O)c3s2)c1`, which inhibition is on record?
A: -2.32%

Q: Which inhibition does the source give for `Cc1ccc2cc(CCNC(=O)c3c(-c4ccccc4Cl)noc3C)c(=O)[nH]c2c1` here?
A: 11.2%

Q: Which inhibition does the source give for `CCS(=O)(=O)c1ccc2oc(SCC(=O)N3c4ccccc4CC3C)nc2c1` (stereo unspecified) here?
A: -0.339%

Q: With `Cc1ccc(-c2ccnc3nc(Sc4ncc(C(F)(F)F)cc4Cl)nn23)cc1` as the compound, how does the inhibition read?
A: 41.4% (active)

Q: Which inhibition does the source give for `CN(Cc1ccccc1F)c1cc2c(c3c1ccn3C)C1CCC2O1` (stereo unspecified) here?
A: 6.79%

Q: Which inhibition does the source give for `OCc1nc(CO)n(Cc2ccccc2)n1` here?
A: -5.44%

Q: For `COc1ccccc1C1=CC(=O)C[C@H](c2ccc(F)cc2)C1`, which inhibition is on record?
A: 8.41%

Q: For `CC1(C(=O)NS(=O)(=O)c2cccc(F)c2)CCN1C(=O)Cc1ccc(Cl)cc1Cl` (stereo unspecified), which inhibition is on record?
A: 15.6%

Q: For `O=C(OCC(=O)N1CCOCC1)c1ccc2ccccc2c1`, which inhibition is on record?
A: -11.5%

Q: Which inhibition does the source give for `COc1ccc(N2CCN(C(=O)CCNC(=O)c3ccc(Br)cc3)CC2)cc1` here?
A: 4.57%

Q: For `O=C(Nc1ccc(-c2nnc(-c3ccccc3)o2)cc1)c1ccc(Br)o1`, which inhibition is on record?
A: 34.6% (active)

Q: Which inhibition does the source give for `COc1ccc(C(=O)NCc2ccc(C)cc2)cc1S(=O)(=O)N1CCCC1` here?
A: 0.996%

Q: For `Cc1ccc(F)cc1NC(=O)Cc1nn(C)c(=O)c2ccccc12`, which inhibition is on record?
A: 35.7% (active)

Q: With `Cn1c(SCC(=O)Nc2ccc(Br)cc2F)nnc1-c1ccco1` as the compound, how does the inhibition read?
A: 6.52%

Q: Which inhibition does the source give for `C[C@H]1CN(c2ccc(Br)cc2)C(=O)[C@@H]1CC(=O)Nc1ccc(Br)cc1` here?
A: -1.36%

Q: For `CCCC(=O)N1CCC1(C)C(=O)NCc1ccc(C(C)C)cc1` (stereo unspecified), which inhibition is on record?
A: 14.8%

Q: With `N#Cc1nc(-c2cccc3ccccc23)oc1N` as the compound, how does the inhibition read?
A: 16.8%

Q: Which inhibition does the source give for `COC(=O)[C@]1(Cc2ccccc2)N[C@H](CN(C)S(=O)(=O)c2ccc(OC(F)(F)F)cc2)[C@@H]2C(=O)N(C)C(=O)[C@@H]21` here?
A: 3.7%

Q: For `Cc1cc(NC(=O)CSc2ncc(C(F)(F)F)cc2Cl)no1`, which inhibition is on record?
A: -6.53%

Q: With `CC1CN(S(=O)(=O)c2ccc(C(=O)NN3CCN(C)CC3)cc2)CC(C)O1` (stereo unspecified) as the compound, how does the inhibition read?
A: -5.41%

Q: Which inhibition does the source give for `CCOc1cc2[nH]c(=S)n(CCCN3CCCC3=O)c(=O)c2cc1OCC` here?
A: -28.4%

Q: Which inhibition does the source give for `O=C1/C(=C/c2cccs2)CCc2ccccc21` here?
A: 41.9% (active)

Q: Which inhibition does the source give for `COc1ccccc1N1CCN(CC(=O)Nc2ccnn2C2CCCC2)CC1` here?
A: -9.67%

Q: For `Clc1ccc(Cc2nnc(-c3cccs3)o2)cc1`, which inhibition is on record?
A: -1.16%

Q: With `O=S(=O)(c1cccs1)N1CCc2ccccc2C1` as the compound, how does the inhibition read?
A: -31.6%

Q: For `CCOC(=O)C1=C(C)NC2=C(C(=O)CC(C)(C)C2)C1c1ccsc1` (stereo unspecified), which inhibition is on record?
A: 1.51%

Q: For `CCN1C(=O)[C@@H]2[C@@H]3CN(S(=O)(=O)c4ccccc4C)[C@@H](c4ccc(Cl)cc4)[C@@H]3C(=O)C[C@@H]2C1=O`, which inhibition is on record?
A: 2.39%

Q: For `COc1ccc(NC(=O)C2Cc3c(-c4cccc(NC(C)=O)c4)ccnc3O2)cc1OC` (stereo unspecified), which inhibition is on record?
A: 7.14%

Q: Which inhibition does the source give for `Cc1nn(-c2ncc(C(F)(F)F)cc2Cl)c(=O)n1-c1ccccc1` here?
A: 35.6% (active)

Q: For `Cc1c(C=O)c2ccccc2n1CC(=O)O`, which inhibition is on record?
A: -4.35%

Q: For `FC(F)(F)c1ccc2nnc(-c3c(Cl)cccc3Cl)n2c1`, which inhibition is on record?
A: 13.4%

Q: With `O=C(Nc1ccc(Cl)cn1)c1ccccc1-c1ccccc1` as the compound, how does the inhibition read?
A: 19.1%

Q: Which inhibition does the source give for `CCOc1ccc(-c2nnc(-c3ccco3)o2)cc1` here?
A: 58.1% (active)

Q: For `Cc1oc(-c2cccc(Cl)c2)[n+]([O-])c1C`, which inhibition is on record?
A: 20.3%

Q: With `Cc1nc2ccccc2cc1OCc1ccc(F)cc1` as the compound, how does the inhibition read?
A: 90.3% (active)

Q: Which inhibition does the source give for `C=CCC[C@H](Cc1ccc(F)cc1)C(=O)OC[C@@H](Cc1c[nH]c2ccccc12)NC(=O)[C@H](CC=C)CC(=O)N[C@H](CO)Cc1ccccc1` here?
A: 1.71%

Q: For `Cc1ccc(NC(=O)CSc2nn3c(=O)c(C)nnc3s2)cc1Cl`, which inhibition is on record?
A: 20.9%

Q: For `CC(=O)Oc1ccc(C(=O)Nc2nccs2)cc1`, which inhibition is on record?
A: 3.06%

Q: For `NS(=O)(=O)c1ccccc1NC(=O)c1c(O)c2ccccc2[nH]c1=O`, which inhibition is on record?
A: 5.41%

Q: With `CCOC(=O)C1=NNC2(c3ccc(Cl)cc3)C(=O)N(c3cc(C)cc(C)c3)C(=O)C12` (stereo unspecified) as the compound, how does the inhibition read?
A: 14.5%

Q: With `CCCCn1c(=S)[nH]c2cc(S(=O)(=O)N3CCCCC3)ccc21` as the compound, how does the inhibition read?
A: 15.1%

Q: With `Nc1cc(C(F)(F)F)ccc1N1CCOCC1` as the compound, how does the inhibition read?
A: 2.47%

Q: For `O=C(CSc1ccccc1)Nc1cccc(S(=O)(=O)N2CCCCC2)c1`, which inhibition is on record?
A: 12.9%

Q: Which inhibition does the source give for `COc1cc2[nH]c(=S)n(CCN3CCCCC3C)c(=O)c2cc1OC` (stereo unspecified) here?
A: 56.1% (active)

Q: With `CCCc1cc(C(=O)Nc2ccc(Cl)cn2)cs1` as the compound, how does the inhibition read?
A: 35% (active)

Q: Which inhibition does the source give for `Cc1cccc2cc(C#N)c(N3CCCC3)nc12` here?
A: 32.6% (active)

Q: Which inhibition does the source give for `COc1ccc(CC(NC(C)=O)C(=O)NC2CCN(C(=O)Nc3ccc(C#N)cc3)CC2)cc1OC` (stereo unspecified) here?
A: 11.3%

Q: For `Fc1ccc(-c2csc(-c3ccc(C4SCCS4)cc3)n2)cc1F`, which inhibition is on record?
A: -2.79%

Q: Which inhibition does the source give for `COCCN(C(=O)COC(=O)Cc1cccc(OC)c1)c1c(N)n(Cc2ccccc2)c(=O)[nH]c1=O` here?
A: 5.12%

Q: For `C=C(C)Cn1c(N2CCN(CC)CC2)nc2c1c(=O)[nH]c(=O)n2C`, which inhibition is on record?
A: 16.3%

Q: With `CC(=O)c1ccccc1OCc1ccc(C(=O)c2ccccc2)cc1` as the compound, how does the inhibition read?
A: 12.8%

Q: Which inhibition does the source give for `COC(=O)c1ccc(N(CC(=O)NC2CCCC2)C(=O)CNC(=O)c2ccco2)cc1` here?
A: 13.4%

Q: Which inhibition does the source give for `O=C(CC(O)(C(F)(F)F)C(F)(F)F)Nc1ccc(Cl)c(Cl)c1` here?
A: 50.1% (active)

Q: With `CC1CN(c2nc(Nc3ccccc3)nc(N)c2[N+](=O)[O-])CC(C)O1` (stereo unspecified) as the compound, how does the inhibition read?
A: 38% (active)

Q: With `Cc1c(NC(=S)Nc2ccccc2)c(=O)n(-c2ccccc2)n1C` as the compound, how does the inhibition read?
A: 13.7%

Q: Which inhibition does the source give for `CCOc1cc2[nH]c(=O)n(CCC(=O)NCc3ccc(OC)cc3)c(=O)c2cc1OCC` here?
A: -1.79%

Q: Which inhibition does the source give for `Clc1ccc(-c2cc(-c3ccccn3)on2)c(Cl)c1` here?
A: 65.8% (active)

Q: For `CC(C)c1ccc(NC(=O)COC(=O)c2ccc(CN3CCCC3=O)cc2)cc1`, which inhibition is on record?
A: -1.54%

Q: For `O=C(NCc1ccco1)C1(c2ccc(Cl)cc2)CCCC1`, which inhibition is on record?
A: -1.05%

Q: For `Cc1cccc(C(=O)N[C@H](C(=O)NCc2cccs2)C(C)C)c1`, which inhibition is on record?
A: 1.58%

Q: With `Fc1cccc(Cl)c1COc1ccc(-c2nnco2)cc1` as the compound, how does the inhibition read?
A: 23.1%

Q: Which inhibition does the source give for `Cc1nn(CC2CC2)c(=O)n1N(C)c1ncc(C(F)(F)F)cc1Cl` here?
A: 3.57%

Q: With `CC1(C)N=C(N)NC(Nc2ccc(Cl)cc2)=N1` as the compound, how does the inhibition read?
A: 9.6%
